Reference: PubChem BioAssay (NCI)
This is part of a sample that, as a whole, favours compounds with a hit. Of some 83,000 tested, about 20% had one in any assay.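 Cells were grown in 96-well plates and exposed to the test compound at a single concentration for 48 hours; results are reported as percent growth, with values below 10 considered active.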 A number with no mark means an inactive call. The source made the active and inactive calls.

Experiments:
Experiment in all cases: NCI-60 one-dose screen, 48 h (100 = growth as untreated, 0 = no growth, -100 = all killed)
Conditions in all cases: 10 µM unless noted
NCI-H23 lung = test system: NCI-H23 lung
NCI-H226 lung = test system: NCI-H226 lung
NCI-H322M lung = test system: NCI-H322M lung
HOP-62 NSCLC = test system: HOP-62 NSCLC
NCI-H460 lung = test system: NCI-H460 lung
NCI-H522 lung = test system: NCI-H522 lung
A549/ATCC NSCLC = test system: A549/ATCC NSCLC
786-0 renal = test system: 786-0 renal
COLO 205 colon = test system: COLO 205 colon
DU-145 prostate = test system: DU-145 prostate
K-562 leukemia = test system: K-562 leukemia
MALME-3M melanoma = test system: MALME-3M melanoma
MDA-MB-231 breast = test system: MDA-MB-231 breast
RXF 393 renal = test system: RXF 393 renal
SF-268 CNS = test system: SF-268 CNS
SF-539 CNS = test system: SF-539 CNS
UACC-257 melanoma = test system: UACC-257 melanoma
M14 melanoma = test system: M14 melanoma
HCT-15 colon = test system: HCT-15 colon
SF-295 CNS = test system: SF-295 CNS

Structure (SMILES)	growth (NCI-H23 lung)	growth (NCI-H226 lung)	growth (NCI-H322M lung)	growth (HOP-62 NSCLC)	growth (NCI-H460 lung)	growth (NCI-H522 lung)	growth (A549/ATCC NSCLC)	growth (786-0 renal)	growth (COLO 205 colon)	growth (DU-145 prostate)	growth (K-562 leukemia)	growth (MALME-3M melanoma)	growth (MDA-MB-231 breast)	growth (RXF 393 renal)	growth (SF-268 CNS)	growth (SF-539 CNS)	growth (UACC-257 melanoma)	growth (M14 melanoma)	growth (HCT-15 colon)	growth (SF-295 CNS)
Cc1ccc(C(=O)Nc2ccc(Cl)cc2C(=O)NCc2ccccc2)cc1	96.7%	92.9%	98.2%	88.3%	92.4%	53.9%	85.9%	97.8%	97.4%	96%	30%	88.9%	95.8%	87.4%	94.2%	82.3%	85.2%	74.9%	57.4%	–
S=C1SCN(Cc2ccccc2)CN1Cc1ccco1	94.1%	111%	112%	85.3%	105%	4.84% (active)	101%	90.5%	83.3%	68.3%	11.6%	94%	91.3%	101%	94.2%	65.8%	72.4%	87.1%	41.7%	–
COc1ccc(-c2noc(N)c2-c2cc(OC)c3c(c2)OCO3)cc1	28.1%	86.3%	57.5%	34.6%	16%	-23.4% (active)	29.2%	59.7%	12.4%	28.7%	2.56% (active)	-2.12% (active)	47.6%	32.4%	35.6%	9.14% (active)	50.8%	11.7%	20.6%	–
c1cnc2n[nH]c(Nc3ncnc4c3sc3ncccc34)c2c1	82.4%	93.8%	106%	90.8%	96%	82.1%	87.3%	106%	107%	115%	86.8%	92.9%	97.4%	99.6%	108%	105%	90.3%	97.4%	95.1%	–
CCN(CC)c1ccc(N=Nc2cc(Cl)ccc2Cl)c(NC(=O)CCC(=O)O)c1	101%	98.1%	111%	86.6%	108%	106%	101%	108%	106%	108%	98.8%	91.8%	81.4%	116%	105%	79.9%	117%	101%	89.5%	–
CN(C)c1ccc2c(c1)/C(=N/O)c1ccccc1-2	89%	91.8%	113%	92.2%	97.2%	89%	84.2%	104%	103%	105%	29.7%	87.9%	89.8%	81%	78.3%	60%	81.6%	69.7%	78.7%	–
O=C(Nc1ccc(OCc2nnc(-c3ccccc3)o2)c(F)c1)Nc1ccc(Cl)c(C(F)(F)F)c1	8.65% (active)	59.3%	28.8%	13.6%	-0.0623% (active)	13.9%	11.6%	53.2%	-46.3% (active)	10%	12.9%	8.78% (active)	29.3%	45.9%	36.2%	36.1%	28.3%	23.8%	11.8%	–
CCOC(=O)C1=C(C)N2C(=NC3=C(CCC/C3=C\c3ccc(Cl)cc3)C2c2ccc(Cl)cc2)S1 (centres undefined)	10.9%	47.5%	101%	88.2%	51.8%	58%	5.11% (active)	-0.562% (active)	8.78% (active)	-0.137% (active)	-11.8% (active)	77%	71.6%	-71.7% (active)	34.7%	41.3%	25.7%	-40.8% (active)	-28.7% (active)	–
NNC(=O)NO	98.6%	103%	93%	88.9%	105%	86%	101%	98.5%	111%	109%	94.8%	98.6%	122%	115%	104%	104%	112%	102%	102%	–
Fc1ccc(-c2nnc(-c3c(-c4ccc(F)cc4)nc4ncccn34)o2)cc1	98.2%	113%	105%	105%	111%	89.1%	96%	93.1%	104%	103%	89.3%	121%	122%	97.8%	–	94.4%	107%	112%	87.9%	93%
Nc1nonc1-c1nc2ccccc2n1CC(=O)Nc1ccc2c(c1)COC2=O	86.3%	87.7%	107%	83.8%	95.7%	61.6%	88.8%	93%	98.4%	108%	38.9%	79.4%	82.1%	93.7%	90.3%	86.5%	90.1%	72.9%	70.5%	–
Cc1cc(O)c2c(c1)C[C@H]1[C@@H]3CC[C@H]4CC(=O)CC[C@]4(C)[C@H]3CC(=O)[C@]21C	77.3%	94.6%	104%	123%	99.2%	73.9%	77%	87.8%	104%	85.2%	53.3%	92.8%	86%	94.1%	87.6%	73.3%	100%	80.9%	45.3%	–
ClC1=C(Cl)C(Cl)=C(Cl)C1=C/C=C/c1ccccc1	-45.9% (active)	-70.5% (active)	-27.8% (active)	-68.2% (active)	0.0738% (active)	-52.4% (active)	-58% (active)	-71.3% (active)	-90.6% (active)	-46.5% (active)	-18.9% (active)	-38.8% (active)	-17.2% (active)	–	-48.7% (active)	-92.4% (active)	-80.7% (active)	-55.6% (active)	-77% (active)	-2.39% (active)
CN(C)c1nc(N)nc(Cn2c(-c3nonc3N)nc3ccccc32)n1	90.4%	91.3%	103%	81%	95.6%	77.5%	86.7%	99.2%	83.7%	109%	23.1%	88%	76.7%	89.6%	101%	86.5%	93.3%	72.7%	59.4%	–
COc1ccc2[nH]cc(/C=C3/C(=O)Nc4ccc(Cl)cc43)c2c1	37.8%	60.1%	57.1%	64.8%	46.1%	-7.27% (active)	56.6%	43.2%	63.8%	47.6%	27.4%	31.5%	28.2%	21.3%	–	67.8%	68.5%	37.2%	30.4%	53.1%
Oc1[nH]c2ccccc2c1/C=c1/ccc2c(c1)N=C(c1cc(F)cc(F)c1)N=2	64.3%	85.4%	83.1%	101%	56.9%	59.7%	66.5%	64.2%	96%	72.1%	12.8%	101%	53.8%	78.5%	80.8%	90.7%	98.7%	58.2%	31.5%	–
